Source: PubChem BioAssay AID2553 (Johns Hopkins Ion Channel Center, 2010)
The whole screen tested about 310,000 compounds, of which about 3,300 (1.1%) were called active.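 How the source made its calls: active means B-score under library mean minus 3 SD, initial fluorescence not abnormally high, positive integrated signal ratio; inactive means the rest.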 This excerpt belongs to a sample that is enriched for actives.

Biological target: Short transient receptor potential channel 6 (Mus musculus) (UniProt Q61143)
Assay: mouse TRPC6 channel inhibitors, primary screen, cell-based, HEK293, membrane potential dye (AID 2553);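 on B-score: B-score derived from integrated fluorescence ratio over the kinetic read; more negative B-score means stronger inhibition of depolarization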
Conditions: ACh-evoked depolarization, at 10 µM; hits give low values

Chain of Short transient receptor potential channel 6 (Mus musculus) (Q61143 whole entry, looked up): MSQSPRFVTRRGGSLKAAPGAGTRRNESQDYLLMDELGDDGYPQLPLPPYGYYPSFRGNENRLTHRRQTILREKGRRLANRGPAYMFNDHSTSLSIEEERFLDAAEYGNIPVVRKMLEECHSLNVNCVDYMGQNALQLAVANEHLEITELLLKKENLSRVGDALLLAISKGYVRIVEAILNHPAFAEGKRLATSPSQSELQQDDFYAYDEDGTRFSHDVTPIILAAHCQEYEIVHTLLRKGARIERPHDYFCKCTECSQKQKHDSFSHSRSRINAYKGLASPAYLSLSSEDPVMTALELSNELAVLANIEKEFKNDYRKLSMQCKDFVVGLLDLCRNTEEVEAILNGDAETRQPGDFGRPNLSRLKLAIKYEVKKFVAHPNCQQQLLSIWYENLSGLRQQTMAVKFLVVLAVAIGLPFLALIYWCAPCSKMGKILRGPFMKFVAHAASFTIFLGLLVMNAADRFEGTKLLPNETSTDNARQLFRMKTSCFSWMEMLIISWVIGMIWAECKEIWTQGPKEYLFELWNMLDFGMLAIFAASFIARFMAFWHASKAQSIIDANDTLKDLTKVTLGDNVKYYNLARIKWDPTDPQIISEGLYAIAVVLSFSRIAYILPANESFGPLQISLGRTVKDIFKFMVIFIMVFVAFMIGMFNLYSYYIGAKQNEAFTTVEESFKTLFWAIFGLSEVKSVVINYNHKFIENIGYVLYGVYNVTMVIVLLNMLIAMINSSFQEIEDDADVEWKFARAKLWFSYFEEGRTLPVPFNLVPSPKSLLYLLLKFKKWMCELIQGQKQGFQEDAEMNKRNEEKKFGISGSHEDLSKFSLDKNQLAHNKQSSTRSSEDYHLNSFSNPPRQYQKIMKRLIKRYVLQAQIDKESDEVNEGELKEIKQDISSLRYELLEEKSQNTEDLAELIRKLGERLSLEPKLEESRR

Structure (SMILES)	B-score
Fc1c(F)c(C(F)(F)F)c(F)c(F)c1N1CCN(c2ccc3nnc(C(F)(F)F)n3n2)CC1	inactive
CC(C)CCNC(=O)C(C)N(C(=O)Cn1nnc(-c2ccc(F)cc2)n1)C1CCCC1 (stereo unspecified)	inactive
CCCCn1c(=O)c(C(C)=O)c(O)c2ccccc21	inactive
O=C(Nc1ccccc1-c1nc2ccccc2[nH]c1=O)c1cccs1	inactive
O=C(NCc1ccc2c(c1)OCO2)c1c(O)nc2sccn2c1=O	inactive
Cc1ccccc1CSc1nnc(CCCCCNC(=O)OC(C)(C)C)o1	inactive
Cn1nnnc1SCC(=O)N1CCN(C(c2ccccc2)c2ccccc2)CC1	inactive
CCCCN(CCCC)CC(O)Cn1c2ccccc2c(=O)c2ccccc21 (stereo unspecified)	-5.74 (active)
COc1ccc(-c2cc(C(=O)N(C)Cc3ccccc3)c3ccccc3n2)cc1	inactive
CCCn1nc(NC(=O)C(C)C)c2cc3cc(OC)ccc3nc21	inactive
Cc1cc2oc(=O)cc(CN3CCN(Cc4ccccc4)CC3)c2cc1C	inactive
CC(C)c1cc(C(=O)N/N=C/c2ccoc2)c(O)c(C(C)C)c1	inactive
CN(N)c1nc(N2CCCC2)nc(N2CCCC2)n1	inactive
Cc1cc(OCCCCOc2ccc(C#N)cc2)ccc1[N+](=O)[O-]	inactive
O=C1c2ccccc2C(=O)c2c1cccc2N1CCN(CCO)CC1	-11.5 (active)
O=C1c2ccccc2C(=O)c2c1cccc2N1CCN(Cc2ccccc2)CC1	-9.75 (active)
COc1cc(OC)cc(C(=O)NCCCn2ccnc2)c1	inactive
Cc1ccc(F)cc1NC(=O)N1CCCN(c2ccc(C(F)(F)F)cn2)CC1	inactive
CC(C)CCOc1ccc(C(=O)C[N+]2(C)CCOCC2)cc1	inactive
Cc1ccc(NC(=O)COC(=O)CNC(=O)c2ccc(Cl)cc2Cl)cc1S(=O)(=O)N1CCOCC1	inactive
Cc1ccc(C(O)P(=O)(OC(C)C)c2ccc(N(C)C)cc2)cc1 (stereo unspecified)	inactive
COc1ccccc1NS(=O)(=O)N(C)C	inactive
Cc1cc(N2CCN(S(=O)(=O)c3ccc(C)c(C)c3)CC2)c2ccccc2n1	-5.95 (active)
COc1ccc(Br)cc1/C=N/n1c(C)nnc1C	-5.36 (active)
Cc1nc2ccc(C(=O)N3CCN(c4ccccc4)CC3)cc2s1	inactive
Cc1ccn(CC(=O)N2N=C(C(F)F)CC2(O)C(F)F)n1 (stereo unspecified)	inactive

Structure (SMILES)	B-score
COc1ccc(CNC(=O)c2cc3c(=O)n4ccccc4nc3n(CC3CCCO3)c2=N)cc1 (stereo unspecified)	-7.34 (active)
Cc1ccc2c(c1)C1CN(C)CCC1N2C(=S)Nc1ccc(OC(F)F)cc1 (stereo unspecified)	inactive
CCC(C)(C)NC(=O)CN(C(=O)CCC(=O)Nc1nccs1)c1ccc2c(c1)OCO2	-5.2 (active)
COc1ccccc1N1CC(C(=O)Nc2nnc(SCC(=O)NC(C)C)s2)CC1=O (stereo unspecified)	inactive
CC(C)NC(=O)COCc1cc(-c2ccc3c(c2)OCO3)on1	inactive
COc1ccnc(Oc2ccccc2)n1	inactive
COc1ccc(CCN2C(=O)CC(N3CCC(C(N)=O)CC3)C2=O)cc1OC (stereo unspecified)	inactive
Cc1ccc(NC2CCCN(C(=O)CCC3(C)CC3)C2)cc1C (stereo unspecified)	-5.8 (active)
CCOC(=O)N1CCN(C(=O)COc2ccc(Br)cc2)CC1	inactive
O=C(COc1ccccc1)Nc1ccc(N2CCN(C(=O)c3cccs3)CC2)cc1	inactive
CC(NC(=O)c1ccc(N2CCNCC2)c([N+](=O)[O-])c1)C12CC3CC(CC(C3)C1)C2 (stereo unspecified)	inactive
CCOc1ccc(C(=O)N(Cc2ccc(N(C)C)cc2)C2CCS(=O)(=O)C2)cc1 (stereo unspecified)	inactive
CC(C)c1ccc(NC2CCCN(C(=O)c3ccncc3)C2)cc1 (stereo unspecified)	inactive
CCc1ccc(NC(=O)CS(=O)CC(=O)N2CCN(c3ccccc3F)CC2)cc1 (stereo unspecified)	inactive
Cc1ccccc1C(OCCN(C)C)C1CCCCC1 (stereo unspecified)	inactive
CCC(C)NCCOCCOc1ccc(Br)cc1C (stereo unspecified)	-5.27 (active)
CC1(C)O[C@H]2CC(=O)OCC23[C@H]2CC[C@@]4(C)[C@H](c5ccoc5)OC(=O)[C@H]5O[C@]54[C@]2(C)C(=O)C[C@@H]13 (stereo partly specified)	inactive
CC1(C)COC(c2cccn2Cc2ccccc2Cl)=N1	inactive
CC1(C)Cc2c(sc3nc4n(c(=N)c23)CCCCC4)CO1	inactive
O=C(O)c1ccc(NC(=O)c2ccc(COc3ccc(Cl)cc3)o2)cc1	-5.87 (active)
CC(=O)Oc1cccc(C(=O)Nc2ccccc2NC(=O)c2cccc(OC(C)=O)c2)c1	inactive
COc1ccccc1N(CC(=O)N/N=C(\C)c1ccccc1O)S(=O)(=O)c1ccc(C)cc1	inactive
Cc1cccc(NS(=O)(=O)c2ccc(-c3cnc(C4CC4)o3)cc2)c1	inactive
CC(C)C(=O)N1c2ccccc2NC2=C(C(=O)CCC2)C1c1ccc(N(C)C)cc1 (stereo unspecified)	inactive
Cc1cccc(NC(=S)Nc2ccc(Cl)c(Cl)c2)c1	inactive
